This passage reports inhibition results from ChEMBL document CHEMBL1961873, “Compounds: GSK PKIS; Assays: Nanosyn kinase panel” (2012).

In test [1] the target is Dual specificity protein kinase CLK3 (Homo sapiens) (UniProt P49761). To be noted: at 1 µM.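 Further: each value is the mean inhibition of CLK3.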
Test [2] deals with Dual specificity tyrosine-phosphorylation-regulated kinase 1A (Homo sapiens) (UniProt Q13627). To be noted: at 0.1 µM.
The target is the same in test [3]. To be noted: at 1 µM.
Test [4] concerns the target Dual specificity tyrosine-phosphorylation-regulated kinase 1B (Homo sapiens) (UniProt Q9Y463). The settings on record: at 0.1 µM.
Test [5] shares this target. The settings on record: at 1 µM.
Test [6] addresses T1, Dual specificity tyrosine-phosphorylation-regulated kinase 2 (Homo sapiens) (UniProt Q92630).
T1 sequence (whole entry): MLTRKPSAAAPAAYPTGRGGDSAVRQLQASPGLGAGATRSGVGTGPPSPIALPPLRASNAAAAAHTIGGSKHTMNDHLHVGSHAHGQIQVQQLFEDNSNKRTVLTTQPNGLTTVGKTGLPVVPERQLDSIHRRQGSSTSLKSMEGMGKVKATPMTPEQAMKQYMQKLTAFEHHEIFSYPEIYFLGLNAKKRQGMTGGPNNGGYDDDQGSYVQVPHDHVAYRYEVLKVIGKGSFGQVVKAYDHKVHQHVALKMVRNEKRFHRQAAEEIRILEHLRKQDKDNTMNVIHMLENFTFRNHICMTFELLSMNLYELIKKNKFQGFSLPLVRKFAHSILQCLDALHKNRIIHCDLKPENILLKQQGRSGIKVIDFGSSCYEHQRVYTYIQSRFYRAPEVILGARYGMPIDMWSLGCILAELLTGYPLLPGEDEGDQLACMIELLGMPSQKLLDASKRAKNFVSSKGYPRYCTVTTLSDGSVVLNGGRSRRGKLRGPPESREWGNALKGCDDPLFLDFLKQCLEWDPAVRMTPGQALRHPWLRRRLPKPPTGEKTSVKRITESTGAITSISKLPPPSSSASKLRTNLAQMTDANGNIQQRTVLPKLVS
The settings on record: at 0.1 µM.

The target in test [7] is T1, Dual specificity tyrosine-phosphorylation-regulated kinase 2 (Homo sapiens). The settings on record: at 1 µM.
Test [8] concerns the target Glycogen synthase kinase-3 alpha (Homo sapiens) (UniProt P49840). The settings on record: at 0.1 µM.
The target is the same in test [9]. To be noted: at 1 µM.
The target in test [10] is Glycogen synthase kinase-3 beta (Homo sapiens) (UniProt P49841). The settings on record: at 0.1 µM.
Sequence of Glycogen synthase kinase-3 beta (Homo sapiens) (P49841 whole entry, looked up): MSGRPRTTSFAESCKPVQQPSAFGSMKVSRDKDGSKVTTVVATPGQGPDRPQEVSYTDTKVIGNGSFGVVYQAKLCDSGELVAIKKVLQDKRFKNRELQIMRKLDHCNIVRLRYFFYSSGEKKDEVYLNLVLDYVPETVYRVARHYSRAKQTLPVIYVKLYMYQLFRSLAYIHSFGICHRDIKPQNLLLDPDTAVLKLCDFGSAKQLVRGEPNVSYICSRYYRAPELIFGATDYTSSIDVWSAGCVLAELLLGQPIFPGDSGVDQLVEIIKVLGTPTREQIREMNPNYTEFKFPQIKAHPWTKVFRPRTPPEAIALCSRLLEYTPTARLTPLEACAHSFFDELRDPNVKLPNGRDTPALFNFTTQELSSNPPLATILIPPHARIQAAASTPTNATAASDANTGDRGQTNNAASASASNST
The target is the same in test [11]. The settings on record: at 1 µM.
Test [12] has as its target Homeodomain-interacting protein kinase 1 (Homo sapiens) (UniProt Q86Z02). The settings on record: at 0.1 µM.
Test [13] shares this target. To be noted: at 1 µM.
Test [14] concerns the target T2, Homeodomain-interacting protein kinase 4 (Homo sapiens) (UniProt Q8NE63).
T2 sequence (whole entry): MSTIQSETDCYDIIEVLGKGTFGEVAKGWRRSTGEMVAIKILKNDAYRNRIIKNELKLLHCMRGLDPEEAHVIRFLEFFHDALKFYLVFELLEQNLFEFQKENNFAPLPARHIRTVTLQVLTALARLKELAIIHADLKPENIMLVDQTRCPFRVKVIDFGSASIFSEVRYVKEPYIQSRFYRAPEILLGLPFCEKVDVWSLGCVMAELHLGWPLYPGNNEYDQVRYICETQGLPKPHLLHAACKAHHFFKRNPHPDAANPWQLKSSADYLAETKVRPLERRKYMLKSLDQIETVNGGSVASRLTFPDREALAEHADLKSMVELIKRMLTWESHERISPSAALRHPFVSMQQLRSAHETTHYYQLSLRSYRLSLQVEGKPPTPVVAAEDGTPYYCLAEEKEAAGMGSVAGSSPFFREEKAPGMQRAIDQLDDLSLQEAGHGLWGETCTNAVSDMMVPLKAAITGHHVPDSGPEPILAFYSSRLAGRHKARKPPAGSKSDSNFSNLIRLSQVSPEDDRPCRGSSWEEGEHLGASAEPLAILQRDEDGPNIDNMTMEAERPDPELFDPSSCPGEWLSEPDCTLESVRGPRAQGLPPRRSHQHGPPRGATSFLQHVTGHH
To be noted: at 0.1 µM.

Test [15] addresses T2, Homeodomain-interacting protein kinase 4 (Homo sapiens). The settings on record: at 1 µM.
For test [16], the target named is Mitogen-activated protein kinase 9 (Homo sapiens) (UniProt P45984). The settings on record: at 0.1 µM.
Sequence of Mitogen-activated protein kinase 9 (Homo sapiens) (P45984 whole entry, looked up): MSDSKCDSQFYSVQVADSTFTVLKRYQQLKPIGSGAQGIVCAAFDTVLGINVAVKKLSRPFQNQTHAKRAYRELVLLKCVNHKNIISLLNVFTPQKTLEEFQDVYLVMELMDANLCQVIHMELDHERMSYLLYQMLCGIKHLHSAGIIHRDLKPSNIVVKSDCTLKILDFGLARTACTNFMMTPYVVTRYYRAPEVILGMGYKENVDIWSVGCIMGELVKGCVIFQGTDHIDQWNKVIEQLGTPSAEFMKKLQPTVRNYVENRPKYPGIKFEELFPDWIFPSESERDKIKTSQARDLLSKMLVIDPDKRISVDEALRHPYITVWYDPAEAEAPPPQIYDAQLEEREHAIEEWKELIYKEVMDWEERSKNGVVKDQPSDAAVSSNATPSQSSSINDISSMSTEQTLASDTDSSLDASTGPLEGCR
The target is the same in test [17]. The settings on record: at 1 µM.
In test [18] the target is Mitogen-activated protein kinase 1 (Homo sapiens) (UniProt P28482). The settings on record: at 0.1 µM.
Sequence of Mitogen-activated protein kinase 1 (Homo sapiens) (P28482 whole entry): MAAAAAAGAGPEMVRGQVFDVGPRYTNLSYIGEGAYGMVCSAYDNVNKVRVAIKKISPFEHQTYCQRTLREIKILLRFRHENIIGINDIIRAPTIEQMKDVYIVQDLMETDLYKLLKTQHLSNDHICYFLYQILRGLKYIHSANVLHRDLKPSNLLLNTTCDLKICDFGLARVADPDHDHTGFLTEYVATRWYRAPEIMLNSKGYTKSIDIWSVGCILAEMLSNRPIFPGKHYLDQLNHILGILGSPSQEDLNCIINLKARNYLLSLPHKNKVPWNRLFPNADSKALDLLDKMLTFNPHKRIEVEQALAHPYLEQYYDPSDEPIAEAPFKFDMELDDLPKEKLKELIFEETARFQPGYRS
For test [19] the target is unchanged. The settings on record: at 1 µM.
Test [20] concerns the target Mitogen-activated protein kinase 3 (Homo sapiens) (UniProt P27361). The settings on record: at 0.1 µM.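 Further: each value is a mean inhibition figure.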

One may read the inhibition as the drop in the measured response relative to a control, in per cent.

Sequence of Homeodomain-interacting protein kinase 1 (Homo sapiens) (Q86Z02 whole entry, looked up): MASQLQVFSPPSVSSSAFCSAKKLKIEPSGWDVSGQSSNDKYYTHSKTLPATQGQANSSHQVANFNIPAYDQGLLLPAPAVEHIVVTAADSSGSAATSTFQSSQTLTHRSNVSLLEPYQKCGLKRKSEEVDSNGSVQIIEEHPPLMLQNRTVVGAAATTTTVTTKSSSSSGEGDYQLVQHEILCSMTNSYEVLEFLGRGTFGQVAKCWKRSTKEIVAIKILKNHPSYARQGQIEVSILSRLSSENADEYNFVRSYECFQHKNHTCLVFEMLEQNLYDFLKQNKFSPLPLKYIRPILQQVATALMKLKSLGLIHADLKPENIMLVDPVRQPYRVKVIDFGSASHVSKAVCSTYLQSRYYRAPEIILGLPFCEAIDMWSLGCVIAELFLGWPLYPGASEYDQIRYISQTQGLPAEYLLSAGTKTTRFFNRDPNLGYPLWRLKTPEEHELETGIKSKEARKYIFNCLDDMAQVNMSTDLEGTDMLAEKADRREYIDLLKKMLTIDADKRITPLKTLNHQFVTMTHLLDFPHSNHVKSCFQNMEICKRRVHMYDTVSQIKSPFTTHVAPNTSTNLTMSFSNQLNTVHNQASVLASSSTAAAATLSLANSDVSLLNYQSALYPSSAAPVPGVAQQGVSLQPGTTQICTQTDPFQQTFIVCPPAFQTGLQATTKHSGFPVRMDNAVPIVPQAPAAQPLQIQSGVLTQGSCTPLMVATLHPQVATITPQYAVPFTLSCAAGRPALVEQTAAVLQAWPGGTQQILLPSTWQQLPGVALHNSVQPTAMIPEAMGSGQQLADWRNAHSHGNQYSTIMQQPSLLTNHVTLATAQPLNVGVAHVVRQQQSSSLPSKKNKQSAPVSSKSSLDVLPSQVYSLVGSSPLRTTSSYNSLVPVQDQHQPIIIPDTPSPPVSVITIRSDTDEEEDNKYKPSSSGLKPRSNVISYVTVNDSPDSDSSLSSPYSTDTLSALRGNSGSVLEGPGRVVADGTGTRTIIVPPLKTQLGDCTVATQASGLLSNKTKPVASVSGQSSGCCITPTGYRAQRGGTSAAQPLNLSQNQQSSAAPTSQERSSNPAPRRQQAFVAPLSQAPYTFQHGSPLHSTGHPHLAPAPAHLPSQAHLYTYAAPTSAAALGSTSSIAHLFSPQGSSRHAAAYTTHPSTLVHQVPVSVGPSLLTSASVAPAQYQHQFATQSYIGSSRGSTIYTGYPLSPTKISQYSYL
Sequence of Dual specificity protein kinase CLK3 (Homo sapiens) (P49761 whole entry, looked up): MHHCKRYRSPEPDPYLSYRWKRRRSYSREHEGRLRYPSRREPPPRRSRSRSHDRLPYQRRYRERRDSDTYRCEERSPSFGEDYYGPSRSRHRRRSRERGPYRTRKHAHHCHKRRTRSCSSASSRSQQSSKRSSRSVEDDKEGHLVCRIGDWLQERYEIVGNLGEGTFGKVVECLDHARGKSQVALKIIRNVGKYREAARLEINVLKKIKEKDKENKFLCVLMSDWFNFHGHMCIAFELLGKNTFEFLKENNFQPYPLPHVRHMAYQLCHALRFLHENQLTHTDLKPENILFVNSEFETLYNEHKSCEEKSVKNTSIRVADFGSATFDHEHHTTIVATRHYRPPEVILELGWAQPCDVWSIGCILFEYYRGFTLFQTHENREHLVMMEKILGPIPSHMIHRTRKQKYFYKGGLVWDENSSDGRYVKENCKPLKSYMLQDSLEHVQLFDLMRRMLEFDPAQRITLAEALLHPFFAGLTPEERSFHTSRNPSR
Sequence of Glycogen synthase kinase-3 alpha (Homo sapiens) (P49840 2-483 limits assumed): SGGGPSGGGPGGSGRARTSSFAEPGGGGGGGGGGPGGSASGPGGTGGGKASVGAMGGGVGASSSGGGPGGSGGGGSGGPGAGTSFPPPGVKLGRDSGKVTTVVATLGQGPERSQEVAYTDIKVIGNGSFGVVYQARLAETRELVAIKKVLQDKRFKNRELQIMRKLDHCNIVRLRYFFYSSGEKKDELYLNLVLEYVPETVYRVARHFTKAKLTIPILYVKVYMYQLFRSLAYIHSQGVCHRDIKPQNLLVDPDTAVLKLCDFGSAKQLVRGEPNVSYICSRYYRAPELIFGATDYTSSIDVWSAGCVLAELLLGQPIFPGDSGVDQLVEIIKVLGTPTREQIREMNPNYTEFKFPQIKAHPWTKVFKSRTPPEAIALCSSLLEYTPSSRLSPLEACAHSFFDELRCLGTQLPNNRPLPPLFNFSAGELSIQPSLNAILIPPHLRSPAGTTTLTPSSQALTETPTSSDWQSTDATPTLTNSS
Sequence of Mitogen-activated protein kinase 3 (Homo sapiens) (P27361 whole entry): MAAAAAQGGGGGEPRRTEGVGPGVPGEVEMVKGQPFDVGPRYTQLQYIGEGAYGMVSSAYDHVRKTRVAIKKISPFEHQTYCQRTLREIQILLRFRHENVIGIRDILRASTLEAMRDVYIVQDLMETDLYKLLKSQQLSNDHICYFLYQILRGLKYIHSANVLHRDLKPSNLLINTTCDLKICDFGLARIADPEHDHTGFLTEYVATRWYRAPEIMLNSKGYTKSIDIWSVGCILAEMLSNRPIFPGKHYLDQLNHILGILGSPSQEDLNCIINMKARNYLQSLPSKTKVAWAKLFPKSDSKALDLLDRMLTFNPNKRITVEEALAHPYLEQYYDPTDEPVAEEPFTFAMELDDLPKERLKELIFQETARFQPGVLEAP
Sequence of Dual specificity tyrosine-phosphorylation-regulated kinase 1B (Homo sapiens) (Q9Y463 whole entry, looked up): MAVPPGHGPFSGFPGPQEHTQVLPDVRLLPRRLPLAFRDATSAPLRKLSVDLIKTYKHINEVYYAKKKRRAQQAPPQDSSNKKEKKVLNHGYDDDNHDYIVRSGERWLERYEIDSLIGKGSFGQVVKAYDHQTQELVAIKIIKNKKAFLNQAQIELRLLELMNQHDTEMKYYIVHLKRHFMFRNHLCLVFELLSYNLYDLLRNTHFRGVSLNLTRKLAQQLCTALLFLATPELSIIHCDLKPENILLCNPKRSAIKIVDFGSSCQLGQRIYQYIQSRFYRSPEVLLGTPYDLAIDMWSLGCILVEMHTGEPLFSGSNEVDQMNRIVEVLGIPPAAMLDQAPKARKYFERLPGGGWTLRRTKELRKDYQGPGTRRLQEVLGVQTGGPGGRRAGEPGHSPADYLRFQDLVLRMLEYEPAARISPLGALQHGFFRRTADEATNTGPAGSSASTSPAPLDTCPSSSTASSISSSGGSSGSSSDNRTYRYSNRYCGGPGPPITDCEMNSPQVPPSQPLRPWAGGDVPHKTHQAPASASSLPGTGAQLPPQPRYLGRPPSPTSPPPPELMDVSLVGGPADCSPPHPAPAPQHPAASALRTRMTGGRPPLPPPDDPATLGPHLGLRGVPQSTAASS

On to `COc1cc(/C=N/Nc2ncnc3[nH]ncc23)ccc1O`, for which the inhibition was 13.2% in test [1]; 12.5% in test [2]; 45.1% in test [3]; 6.29% in test [4]; 31.6% in [5]; 7.46% in [6]. Also, the inhibition in test [7] was 44.8%; in [8], 9.63%; in test [9] it was 41.7%; in test [10] it was 7%; in test [11], 24.5%; in test [12], 9.37%. Besides, the inhibition in test [13] was 39.4%; in [14], 5.91%; in test [15], 23%; in [16], 1.89%; in test [17], 5.5%; in test [18], 3.68%. Besides, the inhibition in [19] came out at 4.72%; in test [20], 2.18%.
On to `Fc1ccc(-c2nn3ccccc3c2-c2ccncc2)cc1`, for which the inhibition in [1] was determined as 0.88%; in test [2] it was 0.99%; in test [3], 3.18%; in [4], 0.03%; in test [5], 2.03%; in [6], 0.76%. For the same compound, the inhibition is 1.76% in test [7]; 1.02% in test [8]; 6.14% in test [9]; 1.33% in [10]; 10.7% in [11]; -1.55% in test [12]. Also, the inhibition in [13] was 0.97%; in test [14] it was -0.72%; in test [15] it was 0.37%; in [16], 4.3%; in [17], 25.4%; in [18], 0.83%. The inhibition in test [19] worked out at 1.21%; in test [20] it was 1.33%.
Regarding `COC(=O)c1sc(-n2cnc3cc(OC)c(OC)cc32)cc1OCc1ccccc1C(F)(F)F`, the inhibition is 0.53% in test [1]; 1.62% in [2]; 3.44% in test [3]; -1.47% in test [4]; -1.98% in test [5]; 3.48% in test [6]. Further, the inhibition in test [7] was 4.12%; in test [8], 1.51%; in test [9] it was 4.48%; in test [10], -0.28%; in test [11], 3.49%; in test [12], -2.18%. Also, the inhibition in test [13] was -0.46%; in [14], -0.74%; in [15], 1.47%; in [16] it was 3.59%; in [17], 6.58%; in test [18], 4.72%. For the same compound, the inhibition amounted to 5.29% in test [19] and 3.25% in [20].
As to `COc1cc(Nc2nccc(Nc3ccc4c(C)n[nH]c4c3)n2)cc(OC)c1OC`, the inhibition turned out to be 6.44% in [1]; 0.88% in test [2]; 7.54% in test [3]; 2.83% in [4]; 5.43% in test [5]; 1.95% in [6]. The inhibition in test [7] was 4.25%; in test [8], 2.79%; in test [9], 17.3%; in [10], 2.73%; in test [11], 16.1%; in [12], -0.29%. Moreover, the inhibition in test [13] was 1.88%; in test [14], 1.59%; in test [15] it was 3.91%; in [16], 2.22%; in [17], 13.6%; in test [18], 0.66%. In addition, the inhibition is 3.16% in [19] and 1.57% in [20].
On to `Fc1ccc(-c2cc(-c3c[nH]nc3-c3ccccn3)ccn2)cc1`, for which the inhibition in [1] is 0.54%; in test [2], 2.96%; in test [3] it was 5.69%; in [4], -1.65%; in test [5] it was -0.27%; in test [6], 3.36%. Besides, the inhibition amounted to 4.06% in [7]; 2.14% in test [8]; 2.16% in [9]; 1.39% in test [10]; 2.88% in test [11]; 1.57% in test [12]. Further, the inhibition in [13] is 0.95%; in test [14], 1.68%; in test [15] it was 4.16%; in [16] it was 3.65%; in test [17], 11.3%; in [18] it was 6.73%. Further, the inhibition in test [19] amounted to 5.51%; in [20], 6.42%.
Regarding `CCn1c(-c2nonc2N)nc2cnc(Oc3cccc(NC(=O)c4ccc(N(C)C)cc4)c3)cc21`, the inhibition in test [1] was 0.75%; in [2] it was 0.93%; in test [3], 5.38%; in test [4], -0.45%; in [5] it was 4.48%; in test [6] it was 1%. Further, the inhibition in test [7] is 2.79%; in [8], 8.94%; in test [9], 46.6%; in test [10] it was 6.2%; in [11] it was 41%; in test [12], -2.28%. Further, the inhibition in test [13] is 1.69%; in test [14], -1.11%; in test [15], 3.8%; in test [16] it was 2.94%; in [17], 3.41%; in test [18], 1.18%. For the same compound, the values for the inhibition in test [19] and in test [20] were 3.77% and 1.53%, respectively.
On to `COc1ccc(-c2cc3c(N)ncnc3o2)cc1`, for which the inhibition came out at 11.4% in test [1]; 4.26% in test [2]; 22.7% in [3]; 5.2% in [4]; 12% in test [5]; 0.06% in test [6]. For the same compound, the inhibition in test [7] worked out at 18.5%; in test [8], 5.87%; in [9], 7.92%; in [10], 5.53%; in test [11], 8%; in [12], 0%. For the same compound, the inhibition is 5.4% in [13]; 2.36% in test [14]; 16.5% in [15]; -0.62% in [16]; -0.18% in [17]; 1% in test [18]. Further, the inhibition in test [19] was 0.69%; in test [20], -1.53%.
